IL-1B inflam inh: qHTS for Inhibitors of Inflammasome Signaling: IL-1-beta AlphaLISA Primary Screen. THP-1 LPS/ATP IL-1B secretion, AlphaLISA, 16 h; stronger effect = lower value. activity change, % at 57.5 µM. hit rate 4.7% among 360,000. AID 743279, 2014; in the data active = activity change below about -50%; inconclusive = mostly about -30% to -49%
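THP-1 cells pretreated 1 hr with compounds (up to 57.5 uM final), then stimulated with LPS (250 ng/mL final) plus ATP (1.25 mM final); secreted IL-1B measured by AlphaLISA after 16 hr, decreased signal indicating inhibition.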
TDP1 cell CPT: qHTS for Inhibitors of human tyrosyl-DNA phosphodiesterase 1 (TDP1): qHTS in cells in presence of CPT; chicken DT40 Tdp1-/-;hTDP1 cells + 20 nM CPT, ATP luminescence, 48 h; Potency, µM (top dose mostly 46.2 µM), inactives show top-dose activity change, negative = growth inhibition, most hits filed as inhibitors; hit rate 12% among 420,000; AID 686979, 2013; note: potency is the fitted concentration of half-maximal effect; nearly all actives have a fitted effect of over 55% in size
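Chicken DT40 Tdp1-/- cells stably complemented with human TDP1 were seeded at 400 cells/well in medium containing 20 nM camptothecin, exposed to pin-transferred compounds, and grown at 37 °C for at least 48 hr. Viability was read as ATP luminescence.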
TDP1 cell noCPT: qHTS for Inhibitors of human tyrosyl-DNA phosphodiesterase 1 (TDP1): qHTS in cells in absence of CPT; DT40 Tdp1-/- hTDP1 cells, no CPT, ATP luminescence, 48 h; Potency, µM (doses to about 46.2 µM), for the others: at the top dose activity change, negative = growth inhibition, actives largely listed as inhibitors; hit rate 15% among 420,000; AID 686978, 2013; note: potency is the fitted concentration of half-maximal effect; nearly all actives have a fitted effect of over 55% in size
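Readout: luminescence from CellTiter-Glo after 30 min in the dark at RT. Cells: DT40 Tdp1-/- with stable hTDP1, 400/well. Exposure: compounds alone, ≥48 hr, 37 °C.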
HT1080NT lethal: qHTS for induction of synthetic lethality in tumor cells producing 2HG: qHTS for the HT-1080-NT fibrosarcoma cell line. HT-1080-NT fibrosarcoma viability, CellTiter-Glo ATP luminescence, 48 h. Potency, µM (doses to about 46.1 µM), inactives show top-dose activity, negative = less viability, actives largely listed as cytotoxic. hit rate 1.6% among 360,000. AID 686970, 2013;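 note: NT is the 2HG producing partner of a matched IDH1 knockdown line; potency is the fitted concentration of half-maximal effect; 0% = DMSO-treated cells and -100% = media-only wells without cells; nearly all actives have a fitted effect of over 55% in size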
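Fibrosarcoma NT cells, 750 per well in 5% FBS RPMI, were exposed to compound for 48 hours. Viability: CellTiter-Glo luminescence.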
HT1080 IDH1KD tx: qHTS for induction of synthetic lethality in tumor cells producing 2HG: qHTS for the HT-1080-IDH1KD cell line. HT-1080 IDH1 knockdown viability, ATP luminescence, 48 h. Potency, µM (highest dose often 46.1 µM), for inactives: top-dose activity, negative = toxicity, actives largely listed as cytotoxic. hit rate 2% among 360,000. AID 686971, 2013;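 note: potency is the fitted concentration of half-maximal effect; 0% = DMSO wells and -100% = cell-free medium wells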
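Viability of IDH1-knockdown HT-1080 fibrosarcoma cells was assessed by CellTiter-Glo after 48 h at 37 °C with titrated compound; concentration-effect curves were classified by fit quality and response size.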
* = called active by the depositor; ? = inconclusive; / = not tested or not shown; [ ] = another dose, or the depositor's remark. The list is not random: actives were taken first. Their share in the collection is about 19%. Unless noted, calls come from the whole dose curve; as a rule, active = well fitted curve in the direction sought with a large enough effect; inconclusive = small, poorly fitted or top-dose-only effect, or another doubt; inactive = no such curve, though single readings can be large; an effect the other way counts as inactive or inconclusive. Unless noted, % is set by controls: 0 for no effect and ±100 for the full control effect.

SMILES	IL-1B inflam inh	TDP1 cell CPT	TDP1 cell noCPT	HT1080NT lethal	HT1080 IDH1KD tx
CC(=O)Nc1ccc(NC(=O)[C@@H](NC(=O)c2ccccc2F)C(C)C)cc1	36.0	-9.2%	-16.4%	13.0%	-11.5%
CC(C)C[C@@H](COCc1ccc(F)cc1)N1CCN(C(=O)c2cccc(C(F)(F)F)c2)CCC1=O	-13.1	?	?	-25.1%	-12.9%
CCOC(=O)C1CCN(C(=O)CCn2c(=O)oc3ccccc32)CC1	25.7	-12.7%	-1.0%	6.9%	12.9%
Cn1c(=O)c2c(nc(CCc3ccccc3)n2C)n(C)c1=O	16.5	-27.2%	-18.8%	28.9%	5.4%
Nc1ccc(-c2nc3ccc(N)cc3s2)cc1	-80.2*	-12.5%	?	-25.1%	-19.6%
COc1ccccc1-c1cc(C(=O)NCc2cccs2)no1	28.6	-17.9%	-24.9%	-2.6%	5.0%
CCOC(=O)NC(=O)/C(C#N)=N\Nc1cccc(Cl)c1	3.0	23.1µM*	20.6µM*	0.8%	-2.6%
O=C(CN1CCc2ccccc2C1)Nc1ccc(OC(F)(F)F)cc1	-64.7*	11.8%	-22.0%	-7.5%	-21.0%
COc1ccc(OCc2nc(-c3ccc(OC)c(OC)c3)no2)cc1	/	16.4µM*	?	/	/
Cc1ccc2cc(C(c3nnnn3C3CCCC3)N(Cc3ccco3)Cc3cccs3)c(=O)[nH]c2c1 (stereo not given)	0.0	23.1µM*	?	3.6%	-0.3%
CC(C)C1C(=O)N(Cc2cn(Cc3ccco3)nn2)CCS(=O)(=O)N1Cc1ccc(-c2ccc(Cl)c(Cl)c2)cc1 (stereo not given)	-22.7	4.61µM*	3.26µM*	?	?
O=C(CN1CCCCC1)NCC(=O)Nc1ccc(F)c(F)c1F	-4.3	4.5%	-2.4%	0.0%	-1.6%
N#Cc1cccc(NC(=O)c2cc(C3CCCCN3C(=O)c3ccccc3)on2)c1 (stereo not given)	9.1	18.4µM*	10.3µM*	-0.6%	-9.4%
O=C(Nc1ccc([N+](=O)[O-])cc1)C(c1ccccc1)c1ccccc1	-7.8	18.4µM*	18.4µM*	-19.0%	-14.1%
COc1ccc(C(=O)N2CCC3(CCCN(Cc4ccc(C#N)cc4)C3)CC2)cc1	/	-26.3%	18.4µM*	/	/
Cc1nc2scc(C)n2c(=O)c1S(=O)(=O)NCc1ccc(F)cc1	-6.3	-4.7%	-10.4%	-2.9%	-1.2%
CCOC(=O)C1(Cc2cccc(OC)c2)CCN(Cc2ccccc2)CC1	-26.0	?	?	-18.7%	-16.8%
O=C(CCCc1c[nH]c2ccccc12)NCc1cccs1	?	9.4%	5.2%	-0.8%	12.1%
CCc1ccccc1NC(=O)CN1CCCN(Cc2cc(C)ccc2C)S1(=O)=O	/	14.6µM*	16.4µM*	/	/
COc1ccc(OC)c(Nc2cc(C(=O)NCCCN3CCOCC3)c3ccccc3n2)c1	-62.8*	?	23.1µM*	-29.8%	?
C[C@](N)(COP(=O)(O)O)C(=O)O	/	18.4%	-9.4%	/	/
CCn1c(=O)c2cc(C(=O)N(C)c3ccccc3F)sc2c2ccccc21	-71.7*	?	14.6µM*	17.2%	14.8%
COc1ccc(CCC(=O)O)c(C(CC(=O)O)C(=O)O)c1OS(=O)(=O)c1ccc(C)cc1 (stereo not given)	8.3	-2.6%	-15.8%	11.2%	5.4%
Cn1c(=O)n(-c2ccc3c(c2)OCO3)c2nc(-c3ccc(Cl)cc3)nc(C(N)=O)c21	/	15.5%	?	/	/
COc1cccc(NC(=O)Nc2ccncc2)c1	29.8	-22.8%	-22.6%	5.9%	-0.8%
SMILES	IL-1B inflam inh	TDP1 cell CPT	TDP1 cell noCPT	HT1080NT lethal	HT1080 IDH1KD tx
Cc1cc(NC(=O)Cn2nnc3sc4c(c3c2=O)CCC(C(C)(C)C)C4)no1 (stereo not given)	-27.0	11.2µM*	?	?	?
CCN(CC)S(=O)(=O)c1ccc(-c2cn3cc(Cl)ccc3n2)cc1	2.1	?	18.4µM*	0.0%	-2.1%
O=C(Nc1ccc(-c2nc3cc(Cl)ccc3c(=O)o2)cc1)c1ccco1	15.3	-0.3%	?	27.6%	25.3%
COc1ccc(C(=O)/C(Br)=C\C(=O)O)cc1	/	2.66µM*	?	/	/
CCCc1cc(=O)oc2cc(C)cc(OC(=O)c3ccco3)c12	-4.8	23.1µM*	18.4µM*	-6.2%	6.7%
Cc1ccccc1N=Nc1c(C)[nH]n(-c2ccccc2)c1=O	19.4	9.3%	-22.0%	1.0%	22.2%
O=C(CCNC(=O)c1ccccc1)Nc1cccnc1	24.7	?	?	-1.0%	9.1%
CC(=O)COc1ccc2c(-c3ccccc3)cc(=O)oc2c1C	-0.6	-0.1%	?	-12.0%	-3.1%
Cc1ccc2oc(C(=O)Nc3nc(-c4ccc(F)cc4)ns3)c(C)c2c1	/	-7.2%	-19.3%	/	/
Cc1nc2ncnn2c(C)c1CCC(=O)NCc1ccc(Cl)cc1	/	2.9%	-0.4%	/	/
Cc1ccc(NC(=O)C(=O)NCC(c2cccnc2)N2CCc3ccccc32)cc1Cl (stereo not given)	/	18.4µM*	13µM*	/	/
CCCc1cc(=O)oc2cc(C)cc(O)c12	-19.6	?	18.4µM*	-3.0%	0.7%
CCCCCc1c(-c2ccc(Cl)cc2)ncn1CCc1ccccc1OC	-62.5*	8.2µM*	7.31µM*	?	16.4µM*
CCOC(=O)c1ccccc1NC(=O)COC(=O)C(CCSC)NC(=O)COc1ccccc1 (stereo not given)	19.3	?	-27.1%	0.5%	-1.0%
Cc1ccc(N2CCN(C(=S)c3ccc(-c4cccc([N+](=O)[O-])c4)o3)CC2)cc1	0.0	-4.9%	-13.9%	-3.7%	1.8%
C#CCNC(=O)C[C@@H]1C[C@@]2(C(=O)OCC)CCC=C2N(Cc2ccc3c(c2)OCO3)C1=O	0.0	-18.2%	?	-0.9%	?

Source: PubChem BioAssay
